Test results taken from PubChem BioAssay (NCI).
Several values for one entry are separate records, joined by “and”; a condition that tells them apart may be missing. Equal entries are not always repeated. About 83,000 compounds went through this panel and 20% of them were active in at least one assay; those are over-represented in the sample as a whole.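 The test compound was applied at a single concentration to cells in 96-well plates for 48 hours, and percent growth was recorded.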 Values without a mark were called inactive. Activity calls are given as the source filed them.

system: HCT-116 colon; test: NCI-60 one-dose screen, 48 h (100 = growth as untreated, 0 = no growth, -100 = all killed); conditions: 10 µM
Method: Growth inhibition of the HCT-116 human tumor cell line is measured as a screen for anti-cancer activity. Cells are grown in 96 well plates and exposed to the test compound for 48 hours. Compounds are tested at a single concentration, which is 10^-5 M for most compounds. The reported endpoint is percent growth (GI% or GIPRCNT), where numbers from 0 - 100% represent growth inhibition, and numbers from -100% - 0 represent cell death. For example, a value of 40 represents 60% growth inhibition. A value of 0 means no net growth occurred over the course of the experiment. A value of -40 indicates 40% of cells at the beginning of the experiment died by the end of the experiment. A value of -100 means all cells are dead at the end of the experiment.
NCI-60 Human Tumor Cell Lines Screen was performed using the standard one-dose NCI protocol, which is described in more detail at https://dtp.cancer.gov/discovery_development/nci-60/default.htm.
Compounds with GIPRCNT values below 10 were considered active. Activity score was based on GIPRCNT using the following formula: […]
Score is 0 for GIPRCNT values of 100 or above, 50 for GIPRCNT values of 0, and 100 for GIPRCNT values of -100.

SMILES	growth [%]
O=c1ccn2c(n1)OC1CC2OC1COC(c1ccccc1)(c1ccccc1)c1ccccc1 (stereo not given)	101

same assay, conditions: 10 µM unless noted

SMILES	growth
O=[N+]([O-])c1ccc(N/N=C/C2CCCCCC2)c([N+](=O)[O-])c1	103%
O=C(c1ccncc1)c1c(Cc2ccccc2)ccc2ccccc12	82%
CCn1c2ccc(N(C)C)cc2c2cc(N(C)C)ccc21	101%
OCc1cccc(F)c1	55.2%
CCN(CC)C(=S)SCCO	107%
NCCSSC/C=C\CSSCCN	94.3%
CC(=O)C[n+]1ccccc1Sc1ccc(Cl)cc1	81.5%
CC(=O)Oc1cc(C)c(OC(C)=O)c(C)c1C	112%
CCC(C)NC(=O)c1ccccc1C (stereo not given)	98.3%
CCC(C)(O)CCC(C)(O)CC (stereo not given)	101%
Cc1nc(Nc2ccc(Cl)cc2)c2cnn(-c3ccccc3)c2n1	101%
CC(C)(C)C1CCC(=NO)CC1 (stereo not given)	96.8%
CCc1ccc(OC(=O)CCl)cc1	102%
CN(C)C(=N)N=C(N)N	108% and 98.3%
COC(=O)c1cc(C(=O)OC)cc([N+](=O)[O-])c1	95.3%
Oc1ccc(O)c(-c2ccccc2)c1	47.1%
C/C=C(/C(=O)NC(N)=O)C(C)C	99.5%
COC(=O)c1nc(=S)[nH]c(C(=O)OC)c1C(=O)c1ccc(OC)cc1	115%
O=[N+]([O-])c1cccc(N=Cc2ccccc2)c1	103%

SMILES	growth
CCOc1ccc(/C=C\C(=O)O)cc1	119%
O=C(O)C#Cc1ccc(Cl)cc1	102%
S=c1ccc2ccccc2[nH]1	95.9% and 102%
CCOC(=O)C1=CC(=O)CC(C)(C)O1	96.8% and 110%
COc1ccc(S(=O)(=O)c2ccc(F)cc2)cc1	102%
OCCS	103%
NC1=NC(c2ccccc2)N=C(Nc2ccccc2)N1 (stereo not given)	59.9% and 44.6%
CCN(CC)CCO/N=C1\CC(c2ccc(OC)c(OC)c2)Oc2ccccc21 (stereo not given)	84.1%
N#CC1c2ccccc2C=CN1C(=O)c1ccccc1 (stereo not given)	107% and 92%
Clc1ccc(/C=C/c2ccc3ccccc3n2)cc1	18.5% and 77% and 63.4%
COc1cc(C2c3cc4c(cc3C(OC(=O)C[n+]3ccccc3)C3COC(=O)C23)OCO4)cc(OC)c1OC (stereo not given)	5.09% (active)
CCCCCCC(C)CC1=C(O)c2ccccc2C(=O)C1=O (stereo not given)	23.6%
Nc1ccc2ccc(NS(=O)(=O)N3CCCCC3)cc2c1	9.95% (active)
Cc1onc(-c2c(F)cccc2Cl)c1-c1ncc(-c2ccc(Cl)cc2)o1	27.1% and 16.6%
O=COCCCc1ccccc1	96.1%
CC(C)(C(=O)c1cccnc1)c1cccnc1	108% and 111%
O=C1CCC(=O)N1CC1CC2CCC1C2 (stereo not given)	106% and 90.5%
COc1ccc(/C=N/NC(N)=S)cc1	89.3%
CCN(CC)C(CC(=O)c1ccccc1)C(=O)c1ccccc1 (stereo not given)	92%

same assay, conditions: 100 µM

SMILES	growth [%]
O=c1ccn2c(n1)OC1CC2OC1COC(c1ccccc1)(c1ccccc1)c1ccccc1 (stereo not given)	40.1
